Source: PubChem BioAssay (several laboratories)
A selection: hits, their analogues and other compounds. The true share with any hit is near 4.1%.
MEKK2 WT-MEK5: modulators of MEK5 binding to wildtype MEKK2, primary screen, biochemical, multiplex bead flow cytometry, Alexa488-MEK5; Mitogen-activated protein kinase kinase kinase 2 (Homo sapiens), Q9Y2U5; Alexa488-MEK5 binding to MEKK2 WT; actives lie on both sides; 290,000 tested, 1.1% active; binding response (% of control), % at 10 µM; AID 1531, 2009; in the data active = binding response below about 67% or above about 130%
Mot1-301 SUMO: yeast Mot1-301 growth rescue at high temperature, primary screen, SUMOylation pathway inhibitor project, S. cerevisiae, ATP luminescence, 38.5C. 320,000 tested, 1% active. growth rescue, % at 18.8 µM. AID 2716, 2010. S. cerevisiae Mot1-301 growth rescue; percent above DMSO median, 100 means doubled;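 active = every valid replicate shows activation above 250% relative to neutral control wells; inactive = the rest, any valid replicate at or below 250%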;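 also: OY570 slx delta 5 strain wells were the positive control but not used for scaling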
MEKK2 mut-MEK5: MEK5 binding signal on mutant MEKK2 PB1, primary screen, biochemical, multiplex bead flow cytometry, Alexa488-MEK5 | Alexa488-MEK5 binding to MEKK2 mutant | percent response, % at 10 µM | 290,000 tested, 0.35% active; in the data active = percent response above about 24%, passing the limit was not always enough
CHT allo act: CHT positive allosteric modulators, primary screen, cell-based, membrane potential dye, choline EC20 | B-score at 10 µM | High affinity choline transporter 1 (Homo sapiens), Q9GZV3 | 310,000 tested, 0.49% active | CHT-expressing cells; stronger effect = higher value; LV-AA mutant CHT in HEK293 cells | AID 488977, 2010;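 active = initial fluorescence not abnormally high and integrated response B-score, plate-corrected, over 3 SD above library mean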
CHT inh: inhibitors of human choline transporter CHT; CHT-expressing cells, membrane potential dye, choline response; stronger effect = lower value; B-score at 10 µM; 310,000 tested, 0.86% active;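 active = B-score over 3 SD under the library average, and starting fluorescence ratio not unusually high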;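 also: choline stimulus applied at its EC90 after an EC20 pre-addition; B-score computed on integrated fluorescence ratio after choline addition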
MEKK3 PB1 HTS: modulators of MEKK3-MEK5 PB1 binding, primary screen, biochemical, wildtype MEKK3, multiplex bead flow cytometry, Alexa488-MEK5. Mitogen-activated protein kinase kinase kinase 3 (Homo sapiens), Q99759. bead-based flow cytometry, Alexa488-MEK5 binding to MEKK3; actives lie on both sides; 0 = blocked by unlabeled MEK5, 100 = vehicle. binding response (% of control), % at 10 µM. 290,000 tested, 1.4% active. AID 1529, 2009;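 active = binding response more than 3 SD above or below the average of its plate-row segment, actives on both sides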;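 also: Alexa488 bead fluorescence after subtracting the streptavidin-only scavenger bead signal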
Target sequence (Q99759 whole entry, looked up): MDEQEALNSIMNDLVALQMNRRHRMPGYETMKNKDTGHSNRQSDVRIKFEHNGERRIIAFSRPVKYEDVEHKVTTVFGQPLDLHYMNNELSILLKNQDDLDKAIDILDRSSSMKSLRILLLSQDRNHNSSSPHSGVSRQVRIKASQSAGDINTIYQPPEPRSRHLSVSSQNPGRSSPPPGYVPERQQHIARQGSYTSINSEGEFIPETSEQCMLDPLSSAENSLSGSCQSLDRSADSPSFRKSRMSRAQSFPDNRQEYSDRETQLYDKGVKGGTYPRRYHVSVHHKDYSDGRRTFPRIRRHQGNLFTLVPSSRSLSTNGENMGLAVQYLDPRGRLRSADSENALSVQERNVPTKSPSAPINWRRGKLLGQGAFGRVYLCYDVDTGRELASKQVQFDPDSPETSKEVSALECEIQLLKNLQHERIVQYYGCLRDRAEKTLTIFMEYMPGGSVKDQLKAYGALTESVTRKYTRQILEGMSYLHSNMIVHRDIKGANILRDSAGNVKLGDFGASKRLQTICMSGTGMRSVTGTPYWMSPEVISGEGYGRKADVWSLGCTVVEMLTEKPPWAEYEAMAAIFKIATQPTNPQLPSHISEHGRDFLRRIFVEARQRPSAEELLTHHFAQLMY
CHT inh conf: CHT inhibitors, confirmation, cell-based, membrane potential dye, duplicate; CHT-expressing cells, choline membrane potential dye; LV-to-AA substituted CHT, HEK293 cells; shares compounds with CHT inh; 2,400 tested, 70% active; AID 493221, 2011; CHT activity remaining % of control (stronger effect = lower value), % at 10 µM;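 active = choline transporter activity left, mean of duplicates at 10 µM, below buffer-only control mean minus 3 SD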;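 also: depolarization triggered by choline at its EC90 following an EC20 pre-addition; 0% = hemicholinium-3 full block and 100% = buffer-only control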
HEK293 CHT ctr: membrane potential effects in parental HEK293, counter-screen for CHT inhibitor project, cell-based, membrane potential dye. shares compounds with CHT inh. membrane potential ratio readout (active if shifted either direction beyond buffer ±3SD; no single direction) at 10 µM. choline response; active = decrease or increase beyond buffer ±3SD. AID 493222, 2011. 2,400 tested, 4% active;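 also: parental cells lack the transporter so any hit is non-specific; ratio is peak minus trough fluorescence over baseline after EC90 choline challenge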
* hit, by the source's call.

Screening CC(=O)NN1C(=O)c2ccc(Oc3cccc([N+](=O)[O-])c3)cc2C1=O returned MEKK2 WT-MEK5 104.0, Mot1-301 SUMO 220.4, MEKK2 mut-MEK5 4.0, CHT allo act inactive, CHT inh -8.3*, MEKK3 PB1 HTS 105.0, CHT inh conf 23.0%* and HEK293 CHT ctr inactive.
Screening Cc1ccc(-c2csc(NC(=O)c3cccc(C)c3)c2C(=O)O)cc1 returned Mot1-301 SUMO -8.3, CHT allo act inactive, CHT inh -7.71*, CHT inh conf 42.6%* and HEK293 CHT ctr inactive.
For CCc1c(C2(O)CCCCC2)[nH]c2ncccc12 the results were Mot1-301 SUMO -13.4.
Screening COc1cccc(/C=C2\SC(=S)N(NC(=O)c3ccncc3)C2=O)c1 returned MEKK2 WT-MEK5 82.0, MEKK2 mut-MEK5 -13.0, CHT allo act inactive, CHT inh -8.67*, MEKK3 PB1 HTS 98.0, CHT inh conf 5.2%* and HEK293 CHT ctr inactive.
Cc1ccc(-c2csc(NC(=O)c3ccc(Br)cc3)c2C(=O)O)cc1 was read as MEKK2 WT-MEK5 99.0, Mot1-301 SUMO 6.0, MEKK2 mut-MEK5 1.0, CHT allo act inactive, CHT inh -5.32*, MEKK3 PB1 HTS 102.0, CHT inh conf 50.6%* and HEK293 CHT ctr inactive.
`COC(=O)CC1=NN(c2nc3ccccc3s2)C(=O)/C1=C/N(C)C` gave MEKK2 WT-MEK5 101.0, Mot1-301 SUMO -6.4, MEKK2 mut-MEK5 6.0, CHT allo act inactive, CHT inh inactive and MEKK3 PB1 HTS 101.0.
CCN(CC)S(=O)(=O)c1ccc(/C=C/C(=O)NC2CCCCC2)cc1 was read as MEKK2 WT-MEK5 96.0, Mot1-301 SUMO 13.5, MEKK2 mut-MEK5 -6.0, CHT allo act inactive, CHT inh -7.05*, MEKK3 PB1 HTS 99.0, CHT inh conf 45.6%* and HEK293 CHT ctr inactive.
`O=C(NC1CC1)C1=C[C@H](c2ccc(Br)cc2)C[C@H](OCc2ccc(CO)cc2)O1` gave MEKK2 WT-MEK5 93.0, Mot1-301 SUMO 4.6, MEKK2 mut-MEK5 -5.0, CHT allo act inactive, CHT inh -6.37*, MEKK3 PB1 HTS 94.0, CHT inh conf 52.1%* and HEK293 CHT ctr inactive.
For Cc1ccc(-c2nnn(CC(=O)N(CC(=O)NC3CCCC3)c3cnc4ccccc4c3)n2)o1 the results were MEKK2 WT-MEK5 99.0, Mot1-301 SUMO 21.8, MEKK2 mut-MEK5 1.0, CHT allo act inactive, CHT inh inactive and MEKK3 PB1 HTS 98.0.
CCN(C(=O)CSc1nnc(CNc2cccc(OC)c2)n1C1CCCCC1)C1CCS(=O)(=O)C1 (configuration not stated) was read as MEKK2 WT-MEK5 103.0, Mot1-301 SUMO -20.2, MEKK2 mut-MEK5 7.0, CHT allo act inactive, CHT inh inactive and MEKK3 PB1 HTS 98.0.
Screening COc1ccc2c(c1OC)C(=O)N1c3ccccc3C(=O)N(c3ccccc3)C21 (configuration not stated) returned MEKK2 WT-MEK5 100.0, Mot1-301 SUMO 167.3, MEKK2 mut-MEK5 0.0, CHT allo act inactive, CHT inh -8.53*, MEKK3 PB1 HTS 99.0, CHT inh conf inactive and HEK293 CHT ctr inactive.
Screening Cc1ccc2cc(C#N)c(N3CCN(C(=O)c4ccccc4)CC3)nc2c1 returned MEKK2 WT-MEK5 109.0, Mot1-301 SUMO -9.9, MEKK2 mut-MEK5 0.0, CHT allo act inactive, CHT inh -5.2*, MEKK3 PB1 HTS 104.0, CHT inh conf inactive and HEK293 CHT ctr inactive.
For Cc1ccc(C(=O)O)cc1NC(=S)NC(=O)c1ccc(COc2ccccc2)cc1 the results were MEKK2 WT-MEK5 98.0, Mot1-301 SUMO 7.5, MEKK2 mut-MEK5 2.0, CHT allo act inactive, CHT inh -6.54*, MEKK3 PB1 HTS 96.0, CHT inh conf 47.8%* and HEK293 CHT ctr inactive.
`NC(=O)Cn1c(=O)n(CCCC(=O)NC2CCN(Cc3ccccc3)CC2)c(=O)c2ccccc21` gave MEKK2 WT-MEK5 90.0, Mot1-301 SUMO 6.7, MEKK2 mut-MEK5 -8.0, CHT allo act inactive, CHT inh -5.59*, MEKK3 PB1 HTS 84.0, CHT inh conf inactive and HEK293 CHT ctr inactive.
`NC(=O)C[n+]1cccc(CNC(=O)c2ccc(OC(F)F)cc2)c1` gave MEKK2 WT-MEK5 112.0, MEKK2 mut-MEK5 1.0, CHT allo act inactive, CHT inh inactive and MEKK3 PB1 HTS 114.0.
Screening O=C(/C=C/c1c(F)cccc1Cl)Nc1ccc(S(=O)(=O)Nc2ncccn2)cc1 returned MEKK2 WT-MEK5 103.0, Mot1-301 SUMO -17.5, MEKK2 mut-MEK5 5.0, CHT allo act inactive, CHT inh inactive and MEKK3 PB1 HTS 99.0.
`O=C(CN1CCCCCC1)Nc1ccc(S(=O)(=O)N2CCOCC2)cc1` gave MEKK2 WT-MEK5 97.0, Mot1-301 SUMO 7.1, MEKK2 mut-MEK5 -12.0, CHT allo act inactive, CHT inh inactive and MEKK3 PB1 HTS 99.0.
CC(C)NC(=O)C(=O)Nc1cc2c3c(c1)C(C)C(=O)N3CCC2 (configuration not stated) was read as MEKK2 WT-MEK5 102.0, Mot1-301 SUMO 38.4, MEKK2 mut-MEK5 2.0, CHT allo act inactive, CHT inh inactive and MEKK3 PB1 HTS 102.0.
COc1ccc(OCC(O)CN(CCO)CC(O)Cn2ccc3ccccc32)cc1 (configuration not stated) was read as MEKK2 WT-MEK5 102.0, Mot1-301 SUMO 3.3, MEKK2 mut-MEK5 -2.0, CHT allo act inactive, CHT inh inactive and MEKK3 PB1 HTS 100.0.
O=C(O)CC1c2ccccc2CCN1S(=O)(=O)c1cccs1 (configuration not stated) was read as Mot1-301 SUMO 0.2, CHT allo act inactive and CHT inh inactive.
